Data reported in the supplement of paper PMC6555819.

Tests used:
Experiment in all cases: PBM binding z-score (relative to random genomic background probes); higher = stronger binding; sequences stand for … in GC…GCGATTGACAGCGTAGAATGAAGG
[1] = system: FXR:RXRa (NR concentration 270 nM, RXRa partner concentration 90 nM)
Procedure, shortened: (§1)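 Custom Agilent 4×180K protein-binding microarrays carried double-stranded probes, each with a 34-nt variable region. These regions held direct-repeat seeds, single-nucleotide variants, half-site ablations and random human genomic background sequences. Ligand-free nuclear receptor dimers were incubated on the arrays for 1 h, antibodies against each partner (one per run) detected binding, and scanned fluorescence was regression-normalized. Binding z-scores take the random background probes as reference.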

[2] = system: LXRa:RXRa (NR concentration 270 nM, RXRa partner concentration 90 nM)
Procedure, shortened: as §1

[3] = system: LXRa homodimer (NR concentration 270 nM)
Procedure, shortened: as §1

[4] = system: LXRb:RXRa (NR concentration 270 nM, RXRa partner concentration 90 nM)
Procedure, shortened: as §1

[5] = system: LXRb homodimer (NR concentration 270 nM)
Procedure, shortened: as §1

[6] = system: PPARa:RXRa (NR concentration 270 nM, RXRa partner concentration 90 nM)
Procedure, shortened: as §1

[7] = system: PPARg:RXRa (NR concentration 180 nM, RXRa partner concentration 90 nM)
Procedure, shortened: as §1

[8] = system: PPARg:RXRa 270nM:90nM, anti-RXR (NR concentration 270 nM, RXRa partner concentration 90 nM)
Procedure, shortened: as §1

[9] = system: PPARg:RXRa 30nM:10nM, anti-RXR (NR concentration 30 nM, RXRa partner concentration 10 nM)
Procedure, shortened: as §1

[10] = system: PPARg:RXRa 90nM:30nM, anti-RXR (NR concentration 90 nM, RXRa partner concentration 30 nM)
Procedure, shortened: as §1

[11] = system: PPARg:RXRa DBDmut IVT, anti-RXR (DBD mutation: RXRa K156A/R161A, NR concentration 270 nM, RXRa partner concentration 90 nM)
Procedure, shortened: as §1

[12] = system: PPARg:RXRa IVT, anti-PPARg (NR concentration 270 nM, RXRa partner concentration 90 nM)
Procedure, shortened: as §1

[13] = system: PPARg DBDmut:RXRa IVT, anti-PPARg (DBD mutation: PPARg1 K132A/R137A, NR concentration 270 nM, RXRa partner concentration 90 nM)
Procedure, shortened: as §1

[14] = system: PPARg DBDmut IVT, anti-PPARg (DBD mutation: PPARg1 K132A/R137A, NR concentration 270 nM)
Procedure, shortened: as §1

[15] = system: PPARg homodimer (NR concentration 180 nM)
Procedure, shortened: as §1

[16] = system: PXR:RXRa (NR concentration 270 nM, RXRa partner concentration 90 nM)
Procedure, shortened: as §1

[17] = system: PXR homodimer (NR concentration 270 nM)
Procedure, shortened: as §1

[18] = system: RARa:RXR (NR concentration 270 nM, RXRa partner concentration 90 nM)
Procedure, shortened: as §1

[19] = system: RARa homodimer (NR concentration 270 nM)
Procedure, shortened: as §1

[20] = system: RARb:RXRa (NR concentration 270 nM, RXRa partner concentration 90 nM)
Procedure, shortened: as §1

Row | Sequence | PBM binding z-score [1] | PBM binding z-score [2] | PBM binding z-score [3] | PBM binding z-score [4] | PBM binding z-score [5] | PBM binding z-score [6] | PBM binding z-score [7] | PBM binding z-score [8] | PBM binding z-score [9] | PBM binding z-score [10] | PBM binding z-score [11] | PBM binding z-score [12] | PBM binding z-score [13] | PBM binding z-score [14] | PBM binding z-score [15] | PBM binding z-score [16] | PBM binding z-score [17] | PBM binding z-score [18] | PBM binding z-score [19] | PBM binding z-score [20]
1 | TTCCCAAGGTGAAGGTCGTTGATCCCTCTGTAGA | 2.26 | 2.23 | -0.0326 | 1.74 | -0.362 | 2.26 | 0.674 | 1.81 | 0.663 | 1.37 | 0.771 | 2.06 | -0.218 | -0.23 | 1.17 | 1.5 | 0.155 | 1.78 | -0.438 | 2.2
2 | CCTATTAGTTGACAATAAGGGCAACCGAAGCTCG | 0.365 | 0.482 | 0.182 | 0.544 | 0.647 | 0.418 | 0.511 | 0.218 | 0.0655 | 0.0255 | 0.466 | 0.343 | 0.307 | 0.312 | 0.811 | 0.771 | 0.868 | 1.07 | 1.45 | 1.21
3 | TCACCAAGGTGAAGGTCGTTGATCCCTCTGTAGA | 2.28 | 2.24 | -0.136 | 1.8 | -0.731 | 2.71 | 2.23 | 3.66 | 2.84 | 3.37 | 2.46 | 2.65 | 0.477 | 0.105 | -0.15 | 1.61 | 0.00737 | 1.94 | -1.46 | 2.27
4 | CCTAGCAGGCCAATCTGGGGCACTCAAGGCTTGA | -0.393 | -0.285 | -0.624 | -0.768 | -1.24 | 0.967 | 0.549 | 0.547 | -0.732 | -0.289 | 3.51 | 3.96 | -0.514 | -1.4 | -0.431 | -0.51 | -1.01 | -0.273 | -0.87 | 0.323
5 | TAGCCTAGGTCATGCGGGCCAGTAGAGTGTCGGC | 4.11 | 3.32 | -0.00774 | 1.64 | -0.216 | 3.58 | 1.91 | 2.64 | 0.154 | 1.57 | 1.93 | 2.8 | -0.889 | -0.693 | 0.316 | 1.39 | -0.448 | 2.37 | -0.56 | 3.75
6 | TCTTGAAGATCAAGCAGGTTAAGAAAGCCTGAGT | 0.132 | 0.199 | -0.36 | 0.402 | -0.998 | 0.437 | -0.324 | 1.11 | 2.96 | 1.74 | 1.28 | -0.366 | 0.0587 | -0.888 | -0.603 | 0.456 | -0.168 | 0.215 | -1.22 | 0.0323
7 | CAAGACAGGTGAGAAGGTAACTCAGCCTCGATTA | 0.353 | 0.452 | -0.0734 | 0.183 | 0.194 | 0.791 | 0.815 | 0.902 | 0.302 | 0.808 | 0.761 | 1.21 | -0.174 | -0.268 | 0.64 | 0.215 | 0.678 | 0.355 | 0.384 | 0.867
